Sampled rows, rich in hits. Any-hit rate of the full collection: about 8.1%.
KB-3-1 cytotox: KB-3-1 parental cell cytotoxicity | KB-3-1 viability, CellTiter-Glo ATP luminescence, 72 h | Potency, µM (top dose mostly 46.1 µM), most hits filed as cytotoxic | AID 1347075 | 1.4% of 400,000 active; note: nearly all actives have a fitted effect of over 60% in size
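Screening of KB-3-1 cells (DMEM, 10% FBS, phenol-red free) ran from lowest to highest compound concentration; after 72 h at 37 °C viability was read luminescently and curves fitted.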
KB-V1 MDR tox: KB-V1 MDR subline cytotoxicity; Potency, µM (top dose mostly 46.1 µM), usual class: cytotoxic; KB-V1 MDR cells viability, CellTiter-Glo, 72 h; 3.4% of 400,000 active; note: nearly all actives have a fitted effect of over 60% in size
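qHTS viability screen in drug-selected KB-V1 MDR cells: 72 h compound treatment at 37 degrees C, ATP luminescence end point.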
ELG1 repair inh: inhibitors of ELG1-dependent DNA repair in HEK293T cells; 2.3% of 330,000 active; AID 504467; Potency, µM (doses to about 46.1 µM), actives largely listed as inhibitors; HEK293T ELG1-luciferase reporter, luminescence, 16 h; DNA damage induced by 5-fluorouridine; note: nearly all actives have a fitted effect of over 55% in size
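Overnight (16 hr) co-exposure of 2,000 cells/well to 5-fluorouridine and compound at 37 °C preceded detection. Luciferase was quantified via ONE-Glo luminescence; loss of signal denotes inhibition.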
SW480 rerep: DNA re-replication induction in SW480 cells; 1.8% of 340,000 active; SW480 DNA re-replication, Hoechst DNA content imaging, 48 h; AID 624297; Potency, µM (doses to about 46.1 µM), actives largely listed as activators; note: nearly all actives have a fitted effect of over 55% in size
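Treated cells incubate 48 hr (37 C, 5% CO2), are stained 40 min with Hoechst, and nuclear fluorescence is enumerated; a rise in nuclei with high DNA signal marks re-replication.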
MCF10A rerep: inducers of DNA re-replication in MCF 10A breast cells; MCF 10A DNA re-replication, Hoechst nuclear intensity, 48 h; AID 624296; Potency, µM (series often up to 46.1 µM), most hits filed as activators; 2.9% of 350,000 active; note: nearly all actives have a fitted effect of over 50% in size
Large screens that a line does not name were inactive; ! = a repeat was not active. Calls come from the whole dose curve; as a rule, active = well fitted curve in the direction sought with a large enough effect; inconclusive = small, poorly fitted or top-dose-only effect, or another doubt; inactive = no such curve, though single readings can be large; an effect the other way counts as inactive or inconclusive.

COc1ccccc1-c1cc(C(F)(F)F)nc(S(=O)(=O)CCCC(=O)Nc2cc(Br)ccc2O)n1	none (no result: ELG1 repair inh, SW480 rerep, MCF10A rerep)
O=C(c1ccccc1F)n1c2c(c3ccccc31)CCCC2	KB-3-1 cytotox inconclusive, KB-V1 MDR tox inconclusive, ELG1 repair inh inconclusive, SW480 rerep inconclusive, MCF10A rerep 14.6µM
COc1ccc(C(=O)c2ccccc2C(=O)c2ccccc2)cc1	KB-V1 MDR tox 18.4µM (no result: ELG1 repair inh)
CSc1nc(NS(=O)(=O)c2cc(C)c(Cl)cc2Cl)nn1C	none
O=C(NN1C(=O)/C(=C/c2cccnc2)SC1=S)C(c1ccccc1)c1ccccc1	KB-3-1 cytotox inconclusive, MCF10A rerep 13µM
CCOC(=O)CCCn1nc(C)n2c(cc3sccc32)c1=O	none
COc1ccccc1-c1cc(C(F)(F)F)nc(S(C)(=O)=O)n1	KB-3-1 cytotox inconclusive, KB-V1 MDR tox inconclusive, ELG1 repair inh inconclusive, SW480 rerep inconclusive, MCF10A rerep 4.11µM
CCOc1cc(S(=O)(=O)N2CCC(Cc3ccccc3)CC2)c(OCC)cc1-n1cnnn1	ELG1 repair inh inconclusive
CCc1ccc(NC(=O)[C@H](Cc2c[nH]c3ccccc23)NC(=O)[C@@H]2Cc3ccccc3CN2)cc1	KB-3-1 cytotox 5.2µM, KB-V1 MDR tox inconclusive, SW480 rerep 16µM, MCF10A rerep 18µM
COc1ccccc1N(C)S(=O)(=O)c1ccc(Cl)c(C(=O)NCc2cccnc2)c1	none
CS(=O)(=O)c1ccc(Sc2nc3ccccc3s2)c([N+](=O)[O-])c1	KB-V1 MDR tox inconclusive, ELG1 repair inh inconclusive, SW480 rerep 7.3µM, MCF10A rerep inconclusive
COc1ccc(C2(O)CC3CCC(C2)N3c2cc(C)nc(-c3ccccc3)n2)cc1 (stereo not drawn)	KB-V1 MDR tox inconclusive, ELG1 repair inh 18µM
CCC(c1nnc(SCC(=O)Nc2ccc(NC(C)=O)cc2)n1Cc1ccccc1)N(C)C (stereo not drawn)	none
CCCCn1c(SCC(=O)NCc2ccccc2)nc2ccc(N3CCOCC3)cc2c1=O	KB-V1 MDR tox inconclusive, ELG1 repair inh inconclusive
O=C(O)/C=C/C(=O)N1CCN(S(=O)(=O)c2cc(C(F)(F)F)ccc2Cl)CC1	KB-V1 MDR tox inconclusive
Cc1cc(C)c2c(N)c(C(=O)N/N=C/c3cccs3)sc2n1	KB-3-1 cytotox inconclusive, ELG1 repair inh inconclusive, SW480 rerep inconclusive, MCF10A rerep 18.4µM
CCN(CC)CCNC(=O)CCc1c(C)nc2c(c(C)nn2-c2ccc(C)c(C)c2)c1C	KB-3-1 cytotox inconclusive, ELG1 repair inh inconclusive, SW480 rerep 14.6µM
COc1ccc(CCNCC(O)COc2cccc(Br)c2)cc1OC (stereo not drawn)	none
CCOc1cc(/C=N/NC(N)=O)cc(Br)c1OCc1ccccc1F	none
CCc1sc(Nc2cccc(Cl)c2C)nc1-c1cc2cccc(OC)c2oc1=O	none (no result: ELG1 repair inh, SW480 rerep, MCF10A rerep)
C/C(=N\NC(=O)C1CC1)c1ccc(Cl)cc1	ELG1 repair inh inconclusive
COc1ccccc1N1CCN(C(=O)C2CC=CCC2C(=O)O)CC1 (stereo not drawn)	none
C=CCCC(=O)Nc1nc(C)c(-c2csc(Nc3cccc(OC)c3)n2)s1	KB-3-1 cytotox inconclusive, ELG1 repair inh 14.6µM, SW480 rerep inconclusive
COCCn1c(N)c(C#N)c2nc3ccccc3nc21	SW480 rerep inconclusive, MCF10A rerep inconclusive
COc1cc2c3c(c1)C(C)CC(C)(C)N3C(=O)C2=O (stereo not drawn)	KB-V1 MDR tox inconclusive, SW480 rerep inconclusive, MCF10A rerep inconclusive
CCc1ccccc1NC(=O)c1ccc2c(c1)c(C)c(C)n2Cc1ccccc1	none (no result: ELG1 repair inh, SW480 rerep, MCF10A rerep)
Cc1sc2nc(SCC(=O)OC(C)C)n(C)c(=O)c2c1C	KB-V1 MDR tox 15µM, ELG1 repair inh inconclusive
COc1ccc(C(=O)Nc2c(Cl)cc(Cl)cc2C(=O)NCc2ccco2)cc1	KB-V1 MDR tox 7.3µM
Cc1ccc(C)c(NC(=O)COC(=O)c2cccc3c2C(=O)c2ccccc2C3=O)c1	KB-3-1 cytotox inconclusive, KB-V1 MDR tox 15µM, ELG1 repair inh 23µM, SW480 rerep 13µM
CC1CN(C(=O)c2ccccc2C(=O)c2ncc[nH]2)CC(C)O1 (stereo not drawn)	none
C=C(C)c1cccc(C(C)(C)NC(=O)Nc2ccc(OC)cc2)c1	none
CN(CCC#N)C(=O)CSc1nc2scc(-c3ccccc3)c2c(=O)[nH]1	none
Cc1[nH]n(-c2ccccc2)c(=O)c1C=Nc1cccc2cccnc12	KB-3-1 cytotox inconclusive, KB-V1 MDR tox 18.4µM, ELG1 repair inh inconclusive, SW480 rerep inconclusive
O=C(CN1C(=O)c2ccccc2S1(=O)=O)Nc1cccc(S(=O)(=O)N2CCOCC2)c1	none
Cc1cccc(Oc2sc(C(=O)c3ccccc3)c(N)c2C#N)c1C	ELG1 repair inh inconclusive, MCF10A rerep inconclusive
COc1ccc2c(C)c(CC(=O)N3CCN(C(=O)C4COc5ccccc5O4)CC3)c(=O)oc2c1C (stereo not drawn)	ELG1 repair inh inconclusive, SW480 rerep 16.4µM, MCF10A rerep inconclusive
CCCCc1c(C)nc(Nc2ccc(OC)cc2)[nH]c1=O	KB-V1 MDR tox 23.1µM, SW480 rerep inconclusive
COc1ccc(Cl)cc1NC(=O)CN(C)CC(=O)Nc1ccccc1-c1ccccc1	KB-V1 MDR tox 9.2µM, ELG1 repair inh inconclusive, MCF10A rerep inconclusive
CCn1c(=O)n(CC)c2cc(N3CCCC3)c(NC(=O)c3ccccc3OC)cc21	ELG1 repair inh inconclusive
COc1ccc(S(=O)(=O)NC(C)C(=O)Nc2ccccc2C(F)(F)F)cc1 (stereo not drawn)	KB-V1 MDR tox 16.4µM
COc1nc(NCCc2ccc(OC)c(OC)c2)nc(OC)n1	none (no result: ELG1 repair inh)
O=C(O)Cc1sc(Nc2cccc3ccccc23)nc1-c1ccc(Cl)cc1	MCF10A rerep 7.3µM
COc1ccc(NC(=O)CCCn2c(=O)c3sccc3n(Cc3ccccc3C)c2=O)cc1	KB-V1 MDR tox 9.2µM, ELG1 repair inh inconclusive
Cc1c(/C=N\NC(=O)c2csc3ccccc23)cnn1C	KB-3-1 cytotox inconclusive, KB-V1 MDR tox inconclusive, SW480 rerep 21µM, MCF10A rerep inconclusive
CC(C)C(=O)N1CCN(c2ccc(NC(=O)c3cccs3)cc2Cl)CC1	ELG1 repair inh 12µM
COc1cccc(OCCN2CCN(c3ncnc4c3cnn4-c3ccccc3)CC2)c1	KB-V1 MDR tox 5.17µM, ELG1 repair inh inconclusive, MCF10A rerep 18.4µM
O=C(NC1CCCCC1)c1cccs1	ELG1 repair inh inconclusive
Cc1cc(C)n(CCNC(=O)C2CCC(=O)N(CC3CCCCC3)C2)n1 (stereo not drawn)	none
O=C1c2ccccc2C(=O)N1CCCc1c[nH]c2ccc(Cl)cc12	KB-3-1 cytotox inconclusive, KB-V1 MDR tox 21µM
